Beta apoptosis – blocks beta cell apoptosis; 300,000 compounds, 0.8% hits; INS-1E cytokine-induced death, ATP luminescence, 48 h; percent of positive-control rescue, neutral wells zero; protection from apoptosis, % (test concentration not listed); AID 435005;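 active = Every replicate reaches about 75%, or at least half do and their mean reaches it too, limit read from the data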;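 also: 0% = cytokine-treated negative control wells and 100% = positive control rescue; higher means more ATP so stronger rescue from cytokine killing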
PP1 inh – counter-screen for PP5 inhibitors: inhibitors of human PP1-alpha; P62136; purified PP1alpha, OMFP fluorescence; inhibition, % at 6.7 µM; 320,000 compounds, 0.9% hits;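 active = inhibition above the mean inhibition of all tested compounds plus 3 SD, computed separately for each screening campaign, cut at about 15% in these data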
Target sequence (P62136 whole entry, looked up): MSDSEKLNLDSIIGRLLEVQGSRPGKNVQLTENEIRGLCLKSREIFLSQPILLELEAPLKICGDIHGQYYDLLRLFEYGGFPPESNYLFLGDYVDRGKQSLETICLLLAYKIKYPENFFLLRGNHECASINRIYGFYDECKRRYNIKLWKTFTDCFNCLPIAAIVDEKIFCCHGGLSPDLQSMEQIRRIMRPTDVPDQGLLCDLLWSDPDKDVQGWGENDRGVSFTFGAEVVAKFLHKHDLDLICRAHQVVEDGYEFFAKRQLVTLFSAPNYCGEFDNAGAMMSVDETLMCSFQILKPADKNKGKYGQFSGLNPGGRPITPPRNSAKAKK
CSC inhib – cancer stem cell inhibition. 300,000 compounds, 1.1% hits. cancer stem cell-like cells viability, luminescence. inhibition, % at 7.5 µM. AID 2717; in the data active = inhibition above about 75%; tested in HMLE shEcad cells
PP5 primary – blocks human protein phosphatase 5 activity; 320,000 compounds, 0.18% hits; inhibition, % at 6.7 µM; P53041; purified PP5c, OMFP substrate fluorescence;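 active = inhibition above the campaign's mean inhibition across all tested compounds plus 3 SD, cut at about 9.5% in these data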;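 also: 0% = DMSO only and 100% = 100 µM cantharidin control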
SKKanGAS inh – blocks kanamycin growth of S. pyogenes SKKanGAS strain; AID 1662; inhibition, % at 7.5 µM; BacTiter-Glo, 6 h; 300,000 compounds, 1.3% hits;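 active = mean replicate score, as percent of positive control median, at least 50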;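 also: strain carries kanamycin resistance gene driven by streptokinase promoter and grows in 40 µg/ml kanamycin; loss of luminescence reflects streptokinase promoter inhibition or plain growth inhibition; 0% = median of DMSO wells and 100% = positive control at its reference dose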
* = called active by the depositor; ? = inconclusive; . = no result given. In the library only some 3.1% were active in any assay of this set; here they are far more common.

SMILES	Beta apoptosis	PP1 inh	CSC inhib	PP5 primary	SKKanGAS inh
Cc1cccc(C(=O)O)c1NC(=O)Cc1cccc2ccccc12	-2.0	-5.1	-9.9	0.5	-1.4
CCCn1nc([N+](=O)[O-])c(C(C#N)c2nc3ccccc3o2)c(Cl)c1=O (stereo not given)	-0.2	9.2	79.2*	3.6	10.0
Cc1nn(-c2ccccn2)c2nc(-c3cccs3)cc(C(=O)NCc3ccco3)c12	3.8	16.9*	11.1	3.0	11.1
CCCCCCCn1c(NC(=O)CC)nc2ccccc21	53.5	-0.5	5.5	-1.0	103.8*
COc1ccc(OC)c(/C=N/n2c(-c3n[nH]c4c3CCC4)n[nH]c2=S)c1	0.0	-2.1	-8.2	-2.3	50.3*
NC(=O)c1cc(NC(=O)CCCc2nc3ccccc3s2)cc(C(N)=O)c1	1.5	-4.2	-4.3	5.9	-3.2
NC(=O)c1oc2ccccc2c1NC(=O)c1ccc([N+](=O)[O-])o1	34.8	1.8	.	-1.0	73.0*
Clc1ccc(-c2nnc(-c3ccccc3)c(-c3ccccc3)n2)cc1	2.8	-2.9	85.2*	-0.1	25.5
CC1(C)CC[C@]2(C(=O)O)CC[C@]3(C)C(=CC[C@@H]4[C@@]5(C)CC[C@H](O)C(C)(C)[C@@H]5CC[C@]43C)[C@@H]2C1	11.0	-2.1	58.9	-1.3	.
O=C(NCC1CCCO1)/C(=C/c1ccccc1F)NC(=O)c1ccccc1 (stereo not given)	-1.0	0.0	-8.4	2.2	-2.3
CCC(=O)NC(c1cccs1)c1cc(Cl)c2cccnc2c1O (stereo not given)	98.9*	12.1	119.2*	1.4	66.0*
Oc1nc(Nc2cccc(Cl)c2)sc1/C=C1\C=Nc2ccccc21	-3.2	4.8	108.7*	5.5	112.8*
Cc1cccc(-n2c(C)cc(/C=N/n3cnnc3)c2C)c1	110.6*	-1.0	-7.7	1.9	7.2
C[C@@H]1C[C@@H]2OC(=O)[C@]3(C)[C@H]2[C@@H](OC3(C)O)[C@]2(C)C(=O)C=C[C@H]12 (stereo not given in full)	-6.1	0.5	8.8	-1.7	-1.2
Cc1ccc([N+](=O)[O-])cc1S(=O)(=O)NCC1COc2ccccc2O1 (stereo not given)	-6.3	1.4	4.5	1.5	4.5
O=c1[nH]cc(S(=O)(=O)Nc2ccc3c(c2)OCO3)c(=O)[nH]1	-7.8	-2.9	-12.1	1.9	14.3
CCn1cc(C(=O)O)c(=O)c2cc(F)c(N/N=C/c3ccccc3)cc21	4.7	16.4*	2.1	-2.0	32.2
CCOc1ccc(CNc2ccc(N3CCCC3)cc2)cc1	108.8*	15.7*	4.3	1.1	2.1
CN(CC(=O)Nc1cccc(F)c1)C(=O)c1cn(-c2ccccc2)nc1-c1ccc(Cl)cc1	18.2	-0.1	102.0*	7.5	.
Cc1cc(N2CCN(C)CC2)nc2ccc(NC(=S)N3CCN(c4ccc(F)cc4)CC3)cc12	-3.3	-3.2	?	0.6	-7.0
Fc1ccc(NC(=S)Nc2ccc(F)c(Cl)c2)cc1Cl	37.4	-0.1	1.6	5.1	64.2*
Cc1c(C(=O)Nc2nonc2-c2ccc(F)cc2)oc2ccc(F)cc12	-1.5	4.4	?	2.7	57.1*
Cc1cc(NCc2ccccn2)n2nc(C)c(-c3ccc(Cl)cc3)c2n1	38.7	0.7	76.7*	3.4	81.1*
Cc1ccccc1NC(=O)NC1CCCc2ccccc21 (stereo not given)	1.4	-1.9	2.9	1.4	30.3
NC(=O)CC(NC(=O)c1ccccc1)c1ccc(N2CCC(Cc3ccccc3)CC2)c([N+](=O)[O-])c1 (stereo not given)	-31.1	17.0*	-11.1	4.6	22.1
SMILES	Beta apoptosis	PP1 inh	CSC inhib	PP5 primary	SKKanGAS inh
COC(=O)c1ccc(NC(=O)COc2ccc(C3C(C#N)=C(N)Oc4c3ccc3ccccc43)cc2OC)cc1 (stereo not given)	7.8	15.9*	-10.7	2.6	15.7
Cc1cccc(C(=O)NCC(=O)NC(C)c2ccc(-n3ccnc3)cc2)c1 (stereo not given)	-3.6	-0.8	-9.3	0.3	-4.0
CCn1ccnc1CN(C)C(=O)C1CCC(=O)N(Cc2cccc(C(F)(F)F)c2)C1 (stereo not given)	0.7	-4.5	0.5	-1.4	-5.8
CC(/C=C1\SC(=S)N(C(C(=O)O)c2ccccc2)C1=O)=C\c1ccccc1 (stereo not given)	-7.9	3.9	21.6	-2.9	60.6*
O=C(O)CN1C(=O)/C(=C\c2cc(Br)ccc2OCc2ccccc2F)SC1=S	-4.6	16.1*	53.5	0.4	68.1*
CCCCCn1c(SCc2ccncc2)nc2cc(C(=O)NCc3ccco3)ccc2c1=O	8.5	15.8*	20.8	3.0	25.1
Cc1ccccc1N1CCN(C2=NC(=O)/C(=C/c3cn[nH]c3-c3ccccc3)S2)CC1	-5.5	-0.4	15.8	-0.8	15.9
Cc1cc(Br)c(OCc2ccc(C(=O)N/N=C/c3ccc[nH]3)cc2)c(Br)c1	116.8*	8.6	97.9*	6.0	.
COc1ccc(N=C2CC(C)(C)CC(=O)/C2=C(/O)c2ccccc2)cc1	-3.7	-3.4	-3.3	-1.2	-12.8
Clc1ccc(CO/N=C/c2cccs2)cc1	-18.0	-4.9	-16.3	0.5	43.9

Bioassay records as filed in PubChem BioAssay.
